Assay results reported in PubChem BioAssay.
For some assays here: Potency and affinity values are given separately. Active and inactive are the calls of the source. Unless noted, no rule for the calls is given here.

Tests used:
[1] = antimalarial activity against Dd2 strain (AID 2302;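 active = growth inhibition above 50% at the single 2 µM test dose, taken to imply half-maximal potency below 2 µM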;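 also: 0% = DMSO untreated growth and 100% = chloroquine plus artemisinin killed control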); conditions: P. falciparum Dd2 in RBCs, LDH growth readout, 72 h; at 2 µM; active compounds read high
[2] = human hepatoma cell viability loss – ATP luminescence, cytotoxicity control for P. falciparum antimalarial project, primary screen (AID 2303;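 active = inhibition above 50%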;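 also: 0% = DMSO wells and 100% = digitonin-killed cells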); conditions: HepG2 viability, 24-48 h, at 10 µM, active compounds read high
[3] = molecular target: L-lactate dehydrogenase (Plasmodium falciparum (isolate CDC / Honduras)) (UniProt Q27743); test: PfLDH activity inhibition – cell lysate, 3D7 strain, counter-screen for P. falciparum growth inhibition project (AID 2304);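 also: 0% = vehicle and 100% = reference inhibitor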; conditions: P. falciparum 3D7 crude extract, LDH APAD/NBT absorbance; at 2 µM; active compounds read high
[4] = inhibition of 3D7 malaria parasite growth – strain 3D7 (AID 2306);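 also: 0% = DMSO wells and 100% = chloroquine plus artemisinin control wells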; conditions: P. falciparum 3D7 erythrocytic growth, LDH absorbance, 72 h; at 2 µM; active compounds read high
[5] = molecular target: Calcium-dependent protein kinase 1 (Plasmodium falciparum (isolate 3D7)) (UniProt P62344); test: PfCDPK1 kinase inhibitors, biochemical, TCAMS library (AID 1159585; cut-off not given, nearly all actives have IC50 up to about 0.98 µM;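 also: inhibitors leave more ATP so luminescence rises with inhibition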); conditions: recombinant PfCDPK1, Kinase-Glo ATP depletion luminescence
[6] = molecular target: Plasmodium falciparum protein kinase 6 (PK6, PF3D7_1337100) (UniProt Q8IDW1); test: PfPK6 kinase inhibitors, biochemical, TCAMS library (AID 1159586); conditions: recombinant PfPK6, Kinase-Glo ATP depletion luminescence
[7] = molecular target: Protein kinase 7 (PK7), Plasmodium falciparum 3D7 (PF3D7_0213400) (UniProt Q7YTF7); test: inhibition of Plasmodium PK7 catalytic activity – biochemical, TCAMS antimalarial set, Kinase-Glo luminescence (AID 1159587); conditions: recombinant PfPK7, Kinase-Glo ATP depletion luminescence
[8] = molecular target: Calcium-dependent protein kinase 4 (Plasmodium falciparum (isolate 3D7)) (UniProt Q8IBS5); test: PfCDPK4 kinase inhibitors, biochemical, TCAMS library (AID 1159588; cut-off not given, nearly all actives have IC50 up to about 0.91 µM); conditions: recombinant PfCDPK4, Kinase-Glo ATP depletion luminescence
Calcium-dependent protein kinase 4 (Plasmodium falciparum (isolate 3D7)), sequence (Q8IBS5 whole entry, looked up): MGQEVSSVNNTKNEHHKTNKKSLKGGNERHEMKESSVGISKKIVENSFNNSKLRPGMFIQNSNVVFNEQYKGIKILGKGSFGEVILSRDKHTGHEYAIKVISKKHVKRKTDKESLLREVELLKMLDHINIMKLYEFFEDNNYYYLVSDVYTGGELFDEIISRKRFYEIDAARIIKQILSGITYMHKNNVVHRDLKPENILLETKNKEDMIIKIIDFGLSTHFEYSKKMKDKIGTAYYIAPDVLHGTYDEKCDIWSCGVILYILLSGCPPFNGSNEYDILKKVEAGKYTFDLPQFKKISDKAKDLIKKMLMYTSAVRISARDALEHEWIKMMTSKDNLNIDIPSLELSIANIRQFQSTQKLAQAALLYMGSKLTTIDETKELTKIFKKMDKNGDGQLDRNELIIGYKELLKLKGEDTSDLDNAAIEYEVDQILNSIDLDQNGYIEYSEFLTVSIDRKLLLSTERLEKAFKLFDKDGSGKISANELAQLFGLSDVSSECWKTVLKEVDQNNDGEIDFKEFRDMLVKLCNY

Plasmodium falciparum protein kinase 6 (PK6, PF3D7_1337100), sequence (Q8IDW1 1-305): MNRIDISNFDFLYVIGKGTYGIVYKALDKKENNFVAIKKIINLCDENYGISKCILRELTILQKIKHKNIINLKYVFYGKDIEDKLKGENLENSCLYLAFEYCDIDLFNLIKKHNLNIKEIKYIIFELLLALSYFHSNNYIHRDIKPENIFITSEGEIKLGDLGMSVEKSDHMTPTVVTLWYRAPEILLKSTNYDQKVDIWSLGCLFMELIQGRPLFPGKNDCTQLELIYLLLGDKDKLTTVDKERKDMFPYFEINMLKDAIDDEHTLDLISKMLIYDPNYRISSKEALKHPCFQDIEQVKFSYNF
L-lactate dehydrogenase (Plasmodium falciparum (isolate CDC / Honduras)), sequence (Q27743 whole entry, looked up): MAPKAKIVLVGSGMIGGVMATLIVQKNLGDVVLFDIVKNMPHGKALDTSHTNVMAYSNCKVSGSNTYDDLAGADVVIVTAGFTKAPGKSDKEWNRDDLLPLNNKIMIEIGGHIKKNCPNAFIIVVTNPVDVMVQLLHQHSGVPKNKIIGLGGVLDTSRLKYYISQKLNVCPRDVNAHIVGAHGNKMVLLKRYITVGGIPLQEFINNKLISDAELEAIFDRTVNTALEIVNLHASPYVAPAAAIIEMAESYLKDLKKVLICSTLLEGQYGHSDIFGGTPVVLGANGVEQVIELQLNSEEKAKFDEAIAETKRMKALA
Calcium-dependent protein kinase 1 (Plasmodium falciparum (isolate 3D7)), sequence (P62344 whole entry, looked up): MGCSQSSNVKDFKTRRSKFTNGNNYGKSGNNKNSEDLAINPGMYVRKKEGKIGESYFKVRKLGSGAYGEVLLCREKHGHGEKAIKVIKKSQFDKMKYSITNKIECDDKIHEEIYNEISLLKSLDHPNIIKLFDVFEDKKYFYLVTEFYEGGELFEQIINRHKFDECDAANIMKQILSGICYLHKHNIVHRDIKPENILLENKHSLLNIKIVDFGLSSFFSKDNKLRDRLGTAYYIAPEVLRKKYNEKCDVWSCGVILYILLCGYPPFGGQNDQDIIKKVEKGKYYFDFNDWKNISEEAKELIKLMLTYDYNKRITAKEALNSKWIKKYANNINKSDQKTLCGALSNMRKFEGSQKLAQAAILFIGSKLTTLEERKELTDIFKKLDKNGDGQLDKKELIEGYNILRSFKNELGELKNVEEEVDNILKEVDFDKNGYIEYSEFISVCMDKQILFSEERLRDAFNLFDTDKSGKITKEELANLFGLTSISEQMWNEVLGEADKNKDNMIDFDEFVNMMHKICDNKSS
Protein kinase 7 (PK7), Plasmodium falciparum 3D7 (PF3D7_0213400), sequence (Q7YTF7 1-343): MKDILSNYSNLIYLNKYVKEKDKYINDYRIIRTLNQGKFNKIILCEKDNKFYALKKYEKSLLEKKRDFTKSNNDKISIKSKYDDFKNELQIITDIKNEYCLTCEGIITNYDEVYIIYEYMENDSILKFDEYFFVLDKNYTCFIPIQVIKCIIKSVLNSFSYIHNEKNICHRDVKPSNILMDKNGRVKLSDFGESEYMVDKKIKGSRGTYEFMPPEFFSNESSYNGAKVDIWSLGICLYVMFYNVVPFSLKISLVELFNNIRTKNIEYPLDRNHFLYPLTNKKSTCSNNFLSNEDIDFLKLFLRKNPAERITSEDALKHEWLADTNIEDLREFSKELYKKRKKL

CC(=O)c1sc(NC(=O)Nc2ccc(C)cc2C)nc1C
active: growth inhibition [1] 68% | growth inhibition [4] 96%
inactive: inhibition [2] 5% | inhibition [3] 0% | outcome [5] | outcome [6] | outcome [7] | outcome [8]

COc1ccc(S(=O)(=O)N2CCCC(C)C2)cc1N1CCN(C(=O)c2ccc([N+](=O)[O-])o2)CC1 (stereo not given)
active: growth inhibition [4] 94%
inactive: growth inhibition [1] 4% | inhibition [2] -3% | inhibition [3] -2% | outcome [5] | outcome [6] | outcome [7] | outcome [8]

Cc1ccc(NC(=O)c2cc(S(=O)(=O)NC(C)(C)C)ccc2C)nc1
inactive: inhibition [2] -1% | inhibition [3] -2% | outcome [5] | outcome [6] | outcome [7] | outcome [8]
active: growth inhibition [1] 80% | growth inhibition [4] 86%

COCCNCc1cccc(-c2ccc3c(Nc4ccc(F)cc4Cl)ccnc3c2)c1
inactive: inhibition [2] 8% | inhibition [3] 3% | outcome [5] | outcome [6] | outcome [7] | outcome [8]
active: growth inhibition [1] 100% | growth inhibition [4] 103%

Cc1ccc(Cl)cc1NC(=O)c1c(-c2ccccc2Cl)noc1C
active: growth inhibition [4] 88%
inactive: growth inhibition [1] 37% | inhibition [2] 9% | inhibition [3] -1% | outcome [5] | outcome [6] | outcome [7] | outcome [8]

COc1c(OC)c(OC)c2ccccc2c1CNCCCCCCNCc1c(OC)c(OC)c(OC)c2ccccc12
inactive: inhibition [3] 3% | outcome [5] | outcome [6] | outcome [7] | outcome [8]
active: growth inhibition [1] 71% | inhibition [2] 99% | growth inhibition [4] 100%

O=C(/C=C/c1ccc(C(F)(F)F)cc1)NCCCCCN1CCN(C(=O)Nc2ccc(Cl)c(Cl)c2)CC1
inactive: growth inhibition [1] -4% | inhibition [2] 37% | inhibition [3] 5% | outcome [5] | outcome [6] | outcome [7] | outcome [8]
active: growth inhibition [4] 95%

CC(C)(C)c1ccc(NC(=O)c2ccc(CN3CCCN(Cc4cccc(F)c4)CC3)cc2)cc1
active: inhibition [2] 51% | growth inhibition [4] 90%
inactive: growth inhibition [1] 8% | inhibition [3] -2% | outcome [5] | outcome [6] | outcome [7] | outcome [8]

COc1ccc2nccc([C@@H](O)CN3CCC(NCc4nc5c(F)cccc5[nH]4)CC3)c2c1
inactive: growth inhibition [1] 6% | inhibition [2] -6% | inhibition [3] -7% | outcome [5] | outcome [6] | outcome [7] | outcome [8]
active: growth inhibition [4] 103%

COc1cccc(CN2Cc3ccccc3OC3(CCN(Cc4c[nH]c5cnccc45)CC3)C2)c1
inactive: inhibition [2] 39% | inhibition [3] -3% | outcome [5] | outcome [6] | outcome [7] | outcome [8]
active: growth inhibition [1] 83% | growth inhibition [4] 83%

Cn1nc(-c2ccccc2F)c2cc(C(=O)NC3CCN(Cc4ccccc4)CC3)sc21
active: growth inhibition [4] 97%
inactive: growth inhibition [1] 34% | inhibition [2] 5% | inhibition [3] 3% | outcome [5] | outcome [6] | outcome [7] | outcome [8]

CN1CC=C(c2csc3ccc(NC(=O)Nc4ccc(-c5ccncc5)c5ccccc45)cc23)CC1
inactive: inhibition [2] 20% | inhibition [3] 1% | outcome [5] | outcome [6] | outcome [7] | outcome [8]
active: growth inhibition [1] 99% | growth inhibition [4] 93%

CN1CCC(NCc2cccc(-c3cccc(S(=O)(=O)NCc4ccccc4)c3)c2)CC1
active: inhibition [2] 57% | growth inhibition [4] 100%
inactive: growth inhibition [1] 6% | inhibition [3] -2% | outcome [5] | outcome [6] | outcome [7] | outcome [8]

C=CCc1cc(Cc2cnc(N)nc2N)c2ccc(C)nc2c1O
active: inhibition [2] 51% | growth inhibition [4] 84%
inactive: growth inhibition [1] 3% | inhibition [3] 0% | outcome [5] | outcome [6] | outcome [7] | outcome [8]

Cn1nc(-c2ccc(NC(=O)Nc3cc(C(F)(F)F)ccc3F)cc2)c2cnc(NCCc3cnc[nH]3)nc21
inactive: inhibition [2] 15% | inhibition [3] -3% | outcome [5] | outcome [6] | outcome [7] | outcome [8]
active: growth inhibition [1] 56% | growth inhibition [4] 99%

COc1ccc2c(c1)CC1CN(CCCCNC(=O)c3ccc(NC(=O)c4cc(Cl)cc(Cl)c4)cc3)CCN1C2 (stereo not given)
inactive: inhibition [2] 7% | inhibition [3] 1% | outcome [5] | outcome [6] | outcome [7] | outcome [8]
active: growth inhibition [1] 57% | growth inhibition [4] 101%

O=[N+]([O-])c1ccc(-c2ccc(C=NNc3nc(Nc4ccccc4)nc(Nc4ccccc4)n3)o2)cc1
active: growth inhibition [4] 91%
inactive: growth inhibition [1] 12% | inhibition [2] -4% | inhibition [3] 1% | outcome [5] | outcome [6] | outcome [7] | outcome [8]

NC1=NC(c2ccccc2)(c2ccccc2)C(=O)N1CCCCc1ccccn1
active: growth inhibition [1] 56% | growth inhibition [4] 94%
inactive: inhibition [2] 10% | inhibition [3] -4% | outcome [5] | outcome [6] | outcome [7] | outcome [8]

OC(CNCc1ccco1)Cn1c2ccc(Br)cc2c2cc(Br)ccc21 (stereo not given)
inactive: inhibition [2] 10% | inhibition [3] -3% | outcome [5] | outcome [6] | outcome [7] | outcome [8]
active: growth inhibition [1] 72% | growth inhibition [4] 92%

Nc1cc(-c2cccc(Cl)c2)nn1-c1ccnc2cc(Cl)ccc12
active: growth inhibition [4] 99%
inactive: growth inhibition [1] 33% | inhibition [2] -3% | inhibition [3] -2% | outcome [5] | outcome [6] | outcome [7] | outcome [8]

Fc1ccc2cc(C=Cc3ccncc3)[nH]c2c1
active: growth inhibition [1] 89% | growth inhibition [4] 100%
inactive: inhibition [2] -10% | inhibition [3] 0% | outcome [5] | outcome [6] | outcome [7] | outcome [8]

COc1ccc(O)c(C(=O)c2cnc3c(c2)c(-c2ccc(F)cc2)c(C#N)c(=O)n3C)c1
inactive: growth inhibition [1] 14% | inhibition [2] 7% | inhibition [3] -2% | outcome [5] | outcome [6] | outcome [7] | outcome [8]
active: growth inhibition [4] 92%

NC(=O)COc1c(C2CCN(CCCCNC(=O)c3ccc(-c4ccc(Cl)cc4)c(O)c3)CC2)ccc2c1CCCC2
active: growth inhibition [1] 72% | inhibition [2] 97% | growth inhibition [4] 101%
inactive: inhibition [3] 4% | outcome [5] | outcome [6] | outcome [7] | outcome [8]

COc1cc2c(=O)c(Cc3ccc(Cl)cc3)c(C)[nH]c2cc1F
active: growth inhibition [4] 85%
inactive: growth inhibition [1] 28% | inhibition [2] 13% | inhibition [3] 1% | outcome [5] | outcome [6] | outcome [7] | outcome [8]

CNC(=O)c1cnc(Nc2ccc(N3CCN(C)CC3)cc2)nc1Nc1cccc(OC)c1
inactive: inhibition [2] 19% | inhibition [3] 5% | outcome [5] | outcome [6] | outcome [7] | outcome [8]
active: growth inhibition [1] 101% | growth inhibition [4] 100%

O=C(Nc1ccc(CC(=O)N2CCc3cc(Cl)c(N4CCN(C/C=C/c5ccccc5)CC4)cc32)cc1)Nc1cccc([N+](=O)[O-])c1
inactive: growth inhibition [1] 27% | inhibition [2] -8% | inhibition [3] -5% | outcome [5] | outcome [6] | outcome [7] | outcome [8]
active: growth inhibition [4] 95%

CCN(CC)CCCN(CCCN(CC)CC)c1cc(C)nc(Nc2ccc(Cl)cc2)n1
inactive: growth inhibition [1] 7% | inhibition [2] 11% | inhibition [3] 2% | outcome [5] | outcome [6] | outcome [7] | outcome [8]
active: growth inhibition [4] 101%

Cc1ccc2ccccc2c1CCCON1C(N)=NC(N)=NC1(C)C
active: growth inhibition [1] 97% | inhibition [2] 65% | growth inhibition [4] 95%
inactive: inhibition [3] 5% | outcome [5] | outcome [6] | outcome [7] | outcome [8]

Cn1c(Cc2ccccc2)nnc1Sc1ccc(C#N)c([N+](=O)[O-])c1
inactive: growth inhibition [1] 29% | inhibition [2] -5% | inhibition [3] -5% | outcome [5] | outcome [6] | outcome [7] | outcome [8]
active: growth inhibition [4] 93%

COc1ccc(C2CC(c3cccs3)=NN2C(=O)c2ccco2)cc1OC (stereo not given)
inactive: inhibition [2] -3% | inhibition [3] 4% | outcome [5] | outcome [6] | outcome [7] | outcome [8]
active: growth inhibition [1] 97% | growth inhibition [4] 101%

NC1=Nc2ccc(Cl)cc2C1(O)c1ccccc1 (stereo not given)
active: growth inhibition [1] 51% | growth inhibition [4] 100%
inactive: inhibition [2] -3% | inhibition [3] -3% | outcome [5] | outcome [6] | outcome [7] | outcome [8]

COc1cc(Cc2cnc(N)nc2N)cc(OCCCCC2SC(=O)NC2=O)c1Br (stereo not given)
inactive: growth inhibition [1] -2% | inhibition [2] 15% | inhibition [3] 4% | outcome [5] | outcome [6] | outcome [7] | outcome [8]
active: growth inhibition [4] 94%

O=C(Nc1ccc(-c2ccccc2)cc1)Nc1cccc(Cn2nc(Cl)c(N3CCNCC3)cc2=O)c1
inactive: inhibition [2] 15% | inhibition [3] -2% | outcome [5] | outcome [6] | outcome [7] | outcome [8]
active: growth inhibition [1] 79% | growth inhibition [4] 102%

Cn1cnc(CCNC(=O)c2cccc(-c3ccc(-c4nc5ccc(F)cc5[nH]4)cc3)c2)c1
active: growth inhibition [4] 88%
inactive: growth inhibition [1] 5% | inhibition [2] 26% | inhibition [3] 4% | outcome [5] | outcome [6] | outcome [7] | outcome [8]

COc1cc2c(cc1OC)C(c1ccc(Br)cc1)CN(C)CC2 (stereo not given)
active: growth inhibition [4] 86%
inactive: growth inhibition [1] -3% | inhibition [2] 8% | inhibition [3] -3% | outcome [5] | outcome [6] | outcome [7] | outcome [8]

CC(C)CNCc1cccc(-c2ccc(CN(CCCN3CCN(C)CC3)C(=O)CCC3CCCC3)cc2)c1
inactive: inhibition [3] 0% | outcome [5] | outcome [6] | outcome [7] | outcome [8]
active: growth inhibition [1] 89% | inhibition [2] 82% | growth inhibition [4] 98%

CC(C)CCN1CCCN(Cc2ccc(C(=O)Nc3ccc(Cl)cc3)cc2)CC1
inactive: growth inhibition [1] 15% | inhibition [2] 46% | inhibition [3] 4% | outcome [5] | outcome [6] | outcome [7] | outcome [8]
active: growth inhibition [4] 94%

CC(C)CNCc1cccc(-c2ccc(CN(C(=O)NCCc3ccccc3)C3CCN(Cc4ccccc4)CC3)cc2)c1
active: inhibition [2] 99% | growth inhibition [4] 98%
inactive: growth inhibition [1] 47% | inhibition [3] 5% | outcome [5] | outcome [6] | outcome [7] | outcome [8]

c1cc(CN2CCN(c3ccncc3)CC2)cc(-c2ccc(-c3nc4ccccc4[nH]3)s2)c1
inactive: inhibition [3] -2% | outcome [5] | outcome [6] | outcome [7] | outcome [8]
active: growth inhibition [1] 100% | inhibition [2] 59% | growth inhibition [4] 102%

CCCSc1nc2c(c(=O)n1Cc1ccco1)C1(CCCCC1)Cc1ccccc1-2
inactive: inhibition [2] -1% | inhibition [3] 0% | outcome [5] | outcome [6] | outcome [7] | outcome [8]
active: growth inhibition [1] 95% | growth inhibition [4] 100%
